Several values for one entry are separate records, joined by “and”; a condition that tells them apart may be missing. Identical values can stand only once. Counter-ions that a name gives are not always drawn. Hit rate of the full screen: of about 5,800 compounds, about 620 (11%) showed activity. The sample as a whole holds a higher share of actives than the screen did. Unmarked numbers belong to inactive results.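 The calls were made as follows: active = score above a cut-off or among the top three wells of a plate; in these data no inactive exceeds 0.85.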

The values that follow come from the supplement of paper PMC9135407.

For this test, the system named is primary human hepatic stellate cells (donor 1). Nature of the test: scaled lipid accumulation score (0 = DMSO-like, 1 = nortriptyline-like); higher = stronger HSC inactivation (lipid re-accumulation), active = hit call of the paper. The settings on record: 48 h.
Setting [1] is: library stock concentration: 10 mM.
Setting [2] is: library stock concentration: 1 mM.
Where [3] appears, read: library stock concentration: 80 uM.
[4] abbreviates: library stock concentration: 400 uM.
The mark [5] stands for this setting: library stock concentration: 2 mM.
The mark [6] stands for this setting: library stock concentration: 3.33 mM.
[7] abbreviates: library stock concentration: 5.9 mM.

As for `Cc1onc(O)c1C[C@H](N)C(=O)O`, the “scaled lipid accumulation score” value under setting [1] was not above 0.

As to `CCCCC/C=C\C/C=C\C/C=C\C/C=C\CCCC(=O)Nc1ccc([N+](=O)[O-])cc1` [Arachidonoyl p-Nitroaniline], the “scaled lipid accumulation score” value under setting [2] was not above 0. Still for that read-out and setting: the figure for `c1cc2ccc(N3CCNCC3)cc2cn1` [7-piperazin-1-yl-Isoquinoline (hydrochloride)] is not above 0. On to `CCN1CCN(C(=O)Cc2ccc(Nc3ncc(F)c(Nc4ccc(C(=O)Nc5ccccc5Cl)cc4)n3)cc2)CC1` [Aurora A Inhibitor I] [listing 1 of 2 here], for which the “scaled lipid accumulation score” value under setting [1] is 1.24 (active). For `CCN1CCN(C(=O)Cc2ccc(Nc3ncc(F)c(Nc4ccc(C(=O)Nc5ccccc5Cl)cc4)n3)cc2)CC1`, the “scaled lipid accumulation score” value was not above 0 under setting [3], not above 0 under setting [4], 0.676 under setting [5] and 0.801 under setting [1]. Consider `CCN1CCN(C(=O)Cc2ccc(Nc3ncc(F)c(Nc4ccc(C(=O)Nc5ccccc5Cl)cc4)n3)cc2)CC1` [Aurora A Inhibitor I] [listing 2 of 2 here], for which the “scaled lipid accumulation score” value under setting [6] was 0.402. For `NC(Cn1oc(=O)[nH]c1=O)C(=O)O` (single isomer, unassigned; (+)) [(+)-Quisqualic acid], the “scaled lipid accumulation score” value under setting [1] is not above 0. Turning to `CO[C@]12C[C@@H](COC(=O)c3cncc(Br)c3)CN(C)[C@@H]1Cc1cn(C)c3cccc2c13` [Nicergoline], the “scaled lipid accumulation score” value is not above 0. Moreover, under setting [1], the “scaled lipid accumulation score” value is 0.682 and 0.399. In the case of `CC[C@@H](CO)NC(=O)[C@@H]1C=C2c3cccc4c3c(cn4C)C[C@H]2N(C)C1` [Methysergide], under “library stock concentration: 5.7 mM”, the “scaled lipid accumulation score” value is not above 0. With `CN1C[C@H](CNC(=O)OCc2ccccc2)C[C@@H]2c3cccc4c3c(cn4C)C[C@H]21` [Metergoline] [listing 1 of 3 here], the “scaled lipid accumulation score” value under setting [1] was 0.893 (active). The same measure, in the same setting: the figure for `CC[C@@H](CO)NC(=O)[C@@H]1C=C2c3cccc4c3c(cn4C)C[C@H]2N(C)C1` [Methysergide maleate] is 0.458 and 0.048. For `CN1C[C@H](CNC(=O)OCc2ccccc2)C[C@@H]2c3cccc4c3c(cn4C)C[C@H]21` [Metergoline] [listing 2 of 3 here], the “scaled lipid accumulation score” value is 1.06 (active). Take `CN1CC(CNC(=O)OCc2ccccc2)C[C@H]2c3cccc4c3c(cn4C)CC21` (stereo not given in full) [Metergoline]: under setting [1], the “scaled lipid accumulation score” value is 1.05 (active). Regarding `CN1C[C@H](CNC(=O)OCc2ccccc2)C[C@@H]2c3cccc4c3c(cn4C)C[C@H]21` [Metergoline] [listing 3 of 3 here], the “scaled lipid accumulation score” value under setting [1] was 0.653. Turning to `CCOC(=O)CN1C(=O)CC(C[C@@H](O)C2C[C@@H](C)C[C@H](C)C2=O)CC1=O` (stereo not given in full) [Cycloheximide-N-ethylethanoate], the “scaled lipid accumulation score” value (library stock concentration: 13.6 mM) is not above -0.021.

With `Cc1cc([C@@H]2CCCN2C)on1` [ABT-418 hydrochloride], the “scaled lipid accumulation score” value under setting [1] is not above 0. For `CCOc1ccccc1-n1c(C(C)N2CCN(C(=O)COc3ccc(Cl)cc3)CC2)nc2ccccc2c1=O` (stereo not given) [Erastin], the “scaled lipid accumulation score” value runs as follows: under setting [6], not above -0.009; under setting [1], 0.473. Take `C[N+]1(C)CCc2cc3c(cc2C1C1OC(=O)c2c1ccc1c2OCO1)OCO3` (single isomer, unassigned; (-)) [(-)-Bicuculline methobromide]: under setting [1], the “scaled lipid accumulation score” value was not above 0. Same read-out and setting: the figure for `O=C(O)/C=C/CO` [trans-4-Hydroxycrotonic acid] is 0.003. With `CCCCCCCC/C=C\CCCCCCCC(=O)Nc1ccccc1` [Oleyl Anilide], the “scaled lipid accumulation score” value under setting [2] is 0.024.

`CS(=O)(=O)Nc1ccc(Cc2noc(-c3ccc4[nH]cc(CCN)c4c3)n2)cc1`: the “scaled lipid accumulation score” value under setting [1] is not above 0. For `COc1ccc(CCN2CCC(Nc3nc4ccccc4n3Cc3ccc(F)cc3)CC2)cc1` [Astemizole] [listing 1 of 3 here], the “scaled lipid accumulation score” value was 1 (active). Take `COc1ccc(CCN2CCC(Nc3nc4ccccc4n3Cc3ccc(F)cc3)CC2)cc1` [Astemizole] [listing 2 of 3 here]: the “scaled lipid accumulation score” value by setting is: (library stock concentration: 4.4 mM) 0.824 and 0.409; under setting [1], 0.475. `COc1ccc(C(=O)c2c(C)n(CCN3CCOCC3)c3ccccc23)cc1` [Pravadoline]: the “scaled lipid accumulation score” value (library stock concentration: 5.3 mM) was not above -0.006. `COc1ccc(CCN2CCC(Nc3nc4ccccc4n3Cc3ccc(F)cc3)CC2)cc1` [Astemizole] [listing 3 of 3 here]: under setting [1], the “scaled lipid accumulation score” value is 0.907 (active). Take `CC(=O)N[C@H]1[C@@H](O[C@@H]2O[C@H](CC(O)[C@H]3O[C@@H](n4ccc(=O)[nH]c4=O)[C@H](O)[C@@H]3O)[C@H](O)[C@H](O)[C@H]2NC(=O)/C=C/CC(C)C)O[C@H](CO)[C@@H](N)[C@@H]1O` (stereo not given in full) [Tunicamycin]: where the note is “library stock concentration: 7 mM”, the “scaled lipid accumulation score” value was 0.058.

Consider `CN1CC[C@@]2(C)c3cc(OC(=O)Nc4ccccc4)ccc3N(C)[C@@H]12` [Phenserine], for which, under setting [1], the “scaled lipid accumulation score” value was 0.339. Same read-out and setting: as for `NCCc1ccccn1`, the figure is not above 0.

In the case of `CCCCCCC(=O)CCCCCC/C=C/C[C@@H](O)[C@H](O)[C@@](N)(CO)C(=O)O` [Myriocin], the “scaled lipid accumulation score” value under setting [2] is 0.023. `O[C@H]1[C@H]2[C@H](O)CCCN2C[C@H]1O` [swainsonine]: under “library stock concentration: 28.9 mM”, the “scaled lipid accumulation score” value was 0.01.

For the molecule `Clc1ccc(N2CCN(Cc3c[nH]c4ncccc34)CC2)cc1` [L-745,870 trihydrochloride], the “scaled lipid accumulation score” value under setting [1] was 0.37. Regarding `Cl.Clc1ccc(N2CCN(Cc3c[nH]c4ncccc34)CC2)cc1` [L-745,870 hydrochloride], the “scaled lipid accumulation score” value under setting [1] is 0.902 (active).

With `CC1=CC(=O)C2=C(C)C[C@H](O)[C@@H]3[C@H](OC(=O)[C@H]3C)[C@H]12` [Austricine hydrate], the “scaled lipid accumulation score” value was not above 0. As to `CCCCC[C@@H](/C=C/C=C\CCCCCCCC(=O)O)OO`, the “scaled lipid accumulation score” value (library stock concentration: 100 uM) was not above -0.021. Take `CO[C@@H]1C=C2CCN(C)[C@@H]2C2c3cc4c(cc3C(=O)OC21)OCO4` (stereo not given in full) [Ungerine nitrate]: the “scaled lipid accumulation score” value was not above 0.

Consider `CCCCCCC(=O)O[C@H]1CC[C@H]2[C@@H]3CC(=O)C4=CC(=O)CC[C@]4(C)[C@H]3CC[C@]12C` [6-keto Testosterone Enanthate], for which, under setting [2], the “scaled lipid accumulation score” value was 0.048. Turning to `O=C1Nc2ccc(Cl)cc2C(c2ccccc2Cl)=NC1O` (stereo not given) [Lorazepam], the “scaled lipid accumulation score” value under setting [1] is not above 0. On the same count and under the same terms, the figure for `Oc1ccc2c3c1O[C@H]1c4[nH]c5c(c4C[C@@]4(O)[C@@H](C2)N(CC2CC2)CC[C@]314)C[C@@]1(O)[C@H]2Cc3ccc(O)c4c3[C@@]1(CCN2CC1CC1)[C@H]5O4` [nor-Binaltorphimine dihydrochloride] is ≤ -0.055 and ≤ 0; for `Cl.Oc1ccc2c3c1O[C@H]1c4[nH]c5ccccc5c4C[C@@]4(O)C(C2)N(CC2CC2)CCC314` (stereo not given in full) [Naltrindole hydrochloride] it is 1.1 (active); for `C=C(C)CN1CC[C@@]23c4c5ccc(O)c4O[C@H]2c2[nH]c4ccccc4c2C[C@]3(O)C1C5` [SDM25N hydrochloride] it is 0.625. For the molecule `O=C1/C(=C/c2ccccc2)C[C@@]2(O)[C@H]3Cc4ccc(O)c5c4[C@@]2(CCN3CC2CC2)[C@H]1O5` [BNTX maleate salt hydrate], the “scaled lipid accumulation score” value under setting [1] was not above -0.006.

Turning to `O=C(O)/C=C\C(=O)O.O=C1/C(=C/c2ccccc2)C[C@@]2(O)C3Cc4ccc(O)c5c4[C@@]2(CCN3CC2CC2)[C@H]1O5` [BNTX maleate], the “scaled lipid accumulation score” value under setting [1] is 0.851 (active). For the molecule `O=C1CC[C@@]2(O)[C@H]3Cc4ccc(O)c5c4[C@@]2(CCN3CC2CC2)[C@H]1O5` [Naltrexone HCl], the “scaled lipid accumulation score” value is not above 0 under setting [6], not above -0.006 under setting [7] and 0.025 under setting [1]. In the case of `Cl.Oc1ccc2c3c1O[C@H]1c4[nH]c5ccccc5c4C[C@@]4(O)C(C2)N(CC2CC2)CC[C@]314` [Naltrindole hydrochloride], under setting [1], the “scaled lipid accumulation score” value is 1.33 (active). `Oc1ccc2c3c1O[C@H]1c4[nH]c5ccccc5c4C[C@@]4(O)[C@@H](C2)N(CC2CC2)CC[C@]314` [Naltrindole]: the “scaled lipid accumulation score” value under setting [1] is 0.713. For the molecule `Oc1ccc2c3c1O[C@H]1c4[nH]c5ccccc5c4C[C@@]4(O)[C@@H](C2)N(CC2CC2)CC[C@]314` [Naltrindole HCl], the “scaled lipid accumulation score” value (library stock concentration: 4.8 mM) is 0.264. Regarding `O=C1CC[C@@]2(O)[C@H]3Cc4ccc(O)c5c4[C@@]2(CCN3CC2CC2)[C@H]1O5` [Naltrexone hydrochloride dihydrate], the “scaled lipid accumulation score” value is not above 0. For the molecule `O=C1CC[C@@]2(O)[C@H]3Cc4ccc(O)c5c4[C@@]2(CCN3CC2CC2)[C@H]1O5` [Naltrexone hydrochloride], the “scaled lipid accumulation score” value runs as follows: under setting [7], 0.019; under setting [1], ≤ -0.045 and ≤ -0.027. In the case of `CCCCCCC(C)(C)c1ccc([C@@H]2C[C@H](O)CC[C@H]2CCCO)c(O)c1`, the “scaled lipid accumulation score” value under setting [2] is 0.004. In the case of `CN/C(=N\S(=O)(=O)c1ccc(Cl)cc1)N1C[C@H](c2ccccc2)C(c2ccc(Cl)cc2)=N1`, under setting [2], the “scaled lipid accumulation score” value was not above 0.

On to `COC[C@H]1OC(=O)c2coc3c2[C@@]1(C)C1=C(C3=O)[C@@H]2CCC(=O)[C@@]2(C)C[C@H]1OC(C)=O` [Wortmannin], for which the “scaled lipid accumulation score” value reads like this: under setting [6], not above 0; under setting [1], not above 0.

Consider `CCOC(=O)c1ncn2c1CN(C)C(=O)c1cc(N=[N+]=[N-])ccc1-2`, for which the “scaled lipid accumulation score” value under setting [1] is not above -0.001. With `CC1=CCCC2C1(C)CCC(C)C2(C)CC/C(C)=C/Cn1c[n+](C)c2c(N)ncnc21` (stereo not given) [Agelasine (stereochemistry of diterpene unknown)], under setting [1], the “scaled lipid accumulation score” value is 0.317. For `COc1ccc(N(C(=O)Oc2c(C)cccc2C)c2ccnc(Nc3ccc(N4CCN(C)CC4)cc3)n2)c(OC)c1`, the “scaled lipid accumulation score” value under setting [3] was 0.038; the “scaled lipid accumulation score” value under setting [4] is 0.193; the “scaled lipid accumulation score” value under setting [5] was not above 0; the “scaled lipid accumulation score” value under setting [6] was 0.656; the “scaled lipid accumulation score” value under setting [1] is 0.815 and 0.679. Consider `COc1ccc(-n2nc(C(F)(F)F)cc2-c2ccc(Cl)cc2)cc1`, for which the “scaled lipid accumulation score” value under setting [1] was 0.006.

With `COc1ccc(/C=C/C(=O)CC(=O)/C=C/c2ccc(OC)c(OC)c2)cc1OC` [Dimethoxycurcumin], under setting [2], the “scaled lipid accumulation score” value was not above 0.
